tested on: SRPK3; settings: concentration: 1 μM, replicates: in singlicate; n = 1
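Further: KINOMEscan kinase panel screen.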

Row | SMILES | %Inh
1 | CC(=O)Nc1nc2cnc(Nc3cc(NC(=O)c4cccc(CCC#N)c4)ccc3C)nc2s1 | 0%
2 | Cc1nnc(-c2ccc3occ(-c4ccc(S(C)=O)cc4)c3c2)[nH]1 (centres unmarked) | 0%
3 | Cc1ccc(NC(=O)Nc2cccc(Cl)c2)cc1-c1ccc(C(=O)Nc2ccncc2)cc1 [GSK1398468] | 0%
4 | COc1ccc(Nc2nccc(-c3cccc(NC(=O)c4cc5cc(F)ccc5[nH]4)c3)n2)cc1 [GSK1229782] | 0%
5 | COc1cccc(-c2cc(-c3c[nH]nc3-c3ccccn3)ccn2)c1 [GW680338] | 0%
6 | Fc1cc(Cl)ccc1Nc1ccnc2cc(-c3ccc(CN4CCCCC4)o3)ccc12 [GW560116] | 0%
7 | O=C(Nc1ccc2c(c1)OCO2)NC1CCN(c2ccnc(Nc3ccc(F)cc3)n2)C1 (centres unmarked) [GSK1379724] | 5%
8 | O=C(Nc1ccccc1)Nc1cccc(Oc2ccc3nccn3n2)c1 | 29%
9 | Cn1ccc2ncnc(Oc3ccc(NC(=O)Nc4ccccc4)cc3)c21 | 9%
10 | Cc1ccc(-c2cc(-c3c[nH]nc3-c3ccccn3)ccn2)cc1 [GW684088] | 0%
11 | O=C(O)COc1ncnc2cc(-c3ccc4[nH]ncc4c3)sc12 | 1%
12 | C[C@@H]1CCCCN1c1cc(-c2ccc3c(N)n[nH]c3c2)nc(N)n1 [GSK2258759] | 0%
13 | COc1cc(Nc2nccc(N3CCC(NC(=O)Nc4cc(C)ccc4C)C3)n2)cc(OC)c1OC (centres unmarked) [GSK1379762] | 29%
14 | Nc1nc(-c2nccs2)c(-c2ccnc3ccccc23)s1 [GW693542] | 31%
15 | Cn1cncc1-c1ccc2ncnc(Nc3ccc(OCc4ccccc4)cc3)c2c1 [GW320571] | 25%
16 | Cc1cccc(-c2nc(Nc3ccc4[nH]ncc4c3)c3ccccc3n2)n1 [GW857175] | 28%
17 | O=C1NC(=O)C(N2CCc3ccccc32)=C1c1ccccc1Cl [SB-373598] | 33%
18 | O=C(Nc1n[nH]c2nc(-c3nccs3)c(Br)cc12)C1CC1 [SB-742251] | 0%

Row | SMILES | %Inh
19 | CCCc1ccc(S(=O)(=O)NC2CCN(c3ccnc(Nc4ccc(F)cc4)n3)C2)cc1 (centres unmarked) [GSK1379715] | 6%
20 | Fc1cccc(COc2nnc(-c3ccc4c(c3)CCO4)o2)c1 | 7%
21 | CS(=O)(=O)c1ccc(-c2c(-c3ncn[nH]3)sc(N3CCOCC3)c2C#N)cc1 | 0%
22 | COc1ccc(CNC(=O)NC2CCN(c3ccnc(Nc4cc(OC)c(OC)c(OC)c4)n3)C2)cc1 (centres unmarked) [GSK1379748] | 0%
23 | O=c1cc(N2CCOCC2)nc2n(Cc3cccc(Cl)c3Cl)ccn12 [GSK2286295] | 0%
24 | Cc1ccccc1-n1cnc2c(N)ncnc21 [SKF-97510] | 0%
25 | Cc1cccc(-c2nc(-c3ccc(S(C)(=O)=O)cc3)sc2-c2ccnc(NCCc3ccccc3)c2)c1 | 0%
26 | Cc1cccc(-c2nc(C)cc(Nc3ccncc3)n2)n1 [GSK257997] | 11%
27 | Cc1cc(-c2ccc3c(c2)CC[C@@H](N[C@@H](C)c2ccccc2)C3)cnc1N.Cl [GW412617] | 9%
28 | Cc1ccc(NC(=O)Nc2cc(C(C)(C)C)nn2-c2ccccc2)cc1 [GSK1014915] | 2%
29 | COc1cc2ncn(-c3cc(OCC4CCCO4)c(C(N)=O)s3)c2cc1OC (centres unmarked) [GSK204607] | 0%
30 | COc1cccc(NC(=O)NC2CCN(c3ccnc(Nc4ccc(F)cc4)n3)C2)c1 (centres unmarked) [GSK1379721] | 0%
31 | CC1=C(C(=O)Nc2cc3cn[nH]c3cc2F)C(c2ccc(C(F)(F)F)cc2)CC(=O)N1 (centres unmarked) [GSK429286] | 0%
32 | COc1ccc(C2=C(Nc3cccc(C(=O)O)c3)C(=O)NC2=O)cc1 [SB-390765] | 19%
33 | COc1cc2ncnc(Nc3ccc4nc(-c5ccccc5)[nH]c4c3)c2cc1OC.Cl [GW282450] | 17%
34 | CN1C(=O)C(Nc2ccc(Cl)c(C(=O)O)c2)=C(c2ccc(Cl)cc2)C1=O [SB-404290] | 15%
35 | Cl.NC(=O)c1cccc(Nc2nccc(Nc3ccc(Oc4cccc(Cl)c4)c(Cl)c3)n2)c1 [GW659008] | 13%

— article PMC5540273 (PLoS ONE, 2017)
